Screening results: PubChem BioAssay, Broad Institute
DUX4 inh = DUX4-mediated transcription inhibition. 293T-iDUX4 ZSCAN4-Gaussia luciferase reporter, 24 h; active compounds read low. activity change, negative = inhibition, % (test concentration not listed). 37,000 compounds, 0.8% hits;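 active = mean inhibition of at least 10% in the main channel, exceeding the control channel by a set limit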;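 also: 0% = median of neutral control wells and -100% = median of positive control wells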
Active calls of the source: *; ! = not confirmed by another sample. Many of the other results were omitted from the sample, so hits are more common in it than they were.

SMILES	DUX4 inh
OC[C@H]1[C@H](c2ccc(C#Cc3ccccc3F)cc2)[C@@H]2CN(Cc3cncnc3)CCCCN12	1
COc1ccc2c3c([nH]c2c1)[C@@H](CO)N(C(=O)c1cnccn1)CC31CCN(C(=O)c2cnccn2)CC1	12
CC(C)NC(=O)N1CC2(C1)[C@@H](c1ccccc1)[C@@H](CO)N2C(=O)c1ccccn1	4
CCCC(=O)N1CCC2(CC1)CN(Cc1nccs1)[C@@H](CO)c1[nH]c3cc(OC)ccc3c12	-2
O=C(Cc1ccccc1)N1CC(=O)N2[C@H](C1)[C@@H](c1ccc(C#CCc3ccccc3)cc1)[C@@H]2CO	-34*
O=C(NCC[C@H]1CC[C@@H](NC(=O)c2ccc3c(c2)OCO3)[C@@H](CO)O1)Nc1cc(F)ccc1F	2
C[C@@H]1CN([C@@H](C)CO)C(=O)c2c(c3ccccc3n2C)-c2ccccc2CO[C@H]1CN(C)Cc1ccc(-c2ccccc2)cc1	-2
C[C@@H]1CCCCO[C@H](CN(C)C(=O)CCCN(C)C)[C@@H](C)CN([C@H](C)CO)C(=O)c2cc(NC(=O)c3ccccc3)ccc2O1	0
C[C@@H]1CN([C@H](C)CO)C(=O)Cc2cc(NC(=O)CCCCCC(=O)Nc3ccccc3N)ccc2O[C@H]1CN(C)S(=O)(=O)c1cccs1	-5
COc1cccc(NC(=O)N2C[C@@H](O)COC[C@@H]3O[C@H](CC(=O)NC4CCCC4)CC[C@H]32)c1	3
COc1ccccc1CN(C)C[C@@H]1OCc2ccccc2-c2c(n(C)c3ccccc23)C(=O)N([C@@H](C)CO)C[C@@H]1C	-32*
c1cncc(CN2C[C@@H]3N[C@H](C2)C3c2ccc(-c3cccnc3)cc2)c1 (some centres not stated)	-3
O=C(Cc1ccccc1)N1CC(=O)N2[C@@H](CO)[C@@H](c3ccc(C#CCc4ccccc4)cc3)[C@@H]2C1	1
C[C@@H]1CN([C@H](C)CO)C(=O)c2c(c3ccccc3n2C)-c2ccccc2CO[C@H]1CN(C)Cc1ccccc1C(F)(F)F	-49*
COc1ccc(-c2ccc3c(c2)[C@@H]2[C@@H](CCN2S(=O)(=O)c2ccccc2F)[C@@H](CO)N3C)cc1	-8
CCC(=O)N1CCC2(CC1)CN(S(=O)(=O)c1ccccc1)[C@@H](CO)c1[nH]c3cc(OC)ccc3c12	10
c1ccc(-c2ccc(C3[C@H]4CNC[C@@H]3N4Cc3nccs3)cc2)cc1 (some centres not stated)	9
O=C(CN1CCOCC1)N1C[C@@H]2N[C@H](C1)C2c1ccc(-c2ccccc2)cc1 (some centres not stated)	11
O=C(C[C@H]1C[C@H]2c3cc(NC(=O)Cc4ccncc4)ccc3O[C@H]2[C@@H](CO)O1)NCc1cc(F)ccc1F	-21*
COc1ccc2c3c(n(C)c2c1)[C@H](CO)N(C(=O)c1ccccn1)CC31CCN(C)CC1	10
COc1ccc(C[C@@H]2CCn3cc(nn3)COC[C@H](Cc3ccccc3)NC2=O)cc1	-2
CN1CCN(C(=O)C[C@@H]2C=C[C@H](NC(=O)Cc3ccccn3)[C@@H](CO)O2)CC1	8
C[C@@H]1CN([C@H](C)CO)C(=O)c2c(c3ccccc3n2C)-c2ccccc2CO[C@H]1CN(C)C(=O)c1cc(Cl)cc(Cl)c1	-41*
COc1ccc2c3c(n(C)c2c1)[C@H](CO)N(C)CC31CN(C(=O)c2ccccc2F)C1	-32*
CCCN(C)C[C@H]1Oc2ncc(C#CCN(C)C)cc2C(=O)N([C@@H](C)CO)C[C@@H]1C	-2
SMILES	DUX4 inh
O=C(Nc1ccccc1F)N1CCCCN2[C@H](C1)[C@H](c1ccc(/C=C/c3ccccc3)cc1)[C@@H]2CO	3
Cc1ccccc1S(=O)(=O)N1[C@H](C#N)[C@H](c2ccc(-c3ccc(F)cc3)cc2)[C@H]1CO	-4
O=C(C1CCOCC1)N1CC2(C1)[C@H](c1ccccc1)[C@@H](CO)N2Cc1ccc(Cl)cc1	-3
Cc1ccccc1S(=O)(=O)N1C[C@@H]2N[C@H](C1)C2c1ccc(/C=C/c2ccccc2)cc1 (some centres not stated)	-37*
O=C(C[C@@H]1C[C@@H]2c3cc(NC(=O)Nc4ccc(C(F)(F)F)cc4)ccc3O[C@@H]2[C@@H](CO)O1)NCc1ccc2c(c1)OCO2	-7
COc1ccccc1C#Cc1ccc([C@H]2[C@H]3CN(S(C)(=O)=O)CCCCN3[C@H]2CO)cc1	23
C[C@H]1CCCCO[C@H](CN(C)C(=O)CCC(F)(F)F)[C@@H](C)CN([C@@H](C)CO)C(=O)c2cc(NS(=O)(=O)c3cccs3)ccc2O1	3
C[C@@H]1CN([C@@H](C)CO)C(=O)c2ccccc2-c2ccccc2CO[C@H]1CN(C)Cc1cccc(C(=O)O)c1	2
CO[C@@H]1CN(C)C(=O)c2cccc(C#N)c2OC[C@H]2O[C@H](CC[C@H]2OC)CCN(C)C(=O)[C@H]1C	3
COc1cccc(NC(=O)N2CC(=O)N3[C@H](CO)[C@@H](c4ccc(C#CC5CCCCC5)cc4)[C@@H]3C2)c1	5
